Compound activity deposited in PubChem by several laboratories.
The list is not random: actives were taken first. Their share in the collection is about 2.8%.
Peg3 prom inh = inhibitors of Peg3 promoter; hit rate 1.7% among 360,000; HeLa PEG-Prom luciferase reporter, luminescence, overnight; inhibition, % at 20 µM;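 active = inhibition of at least 50% at 20 µM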
HIF-2a inh = inhibitors of HIF-2a. 786-0 RCC cells HIF-2a reporter, luciferase luminescence, overnight. inhibition, % at 18.8 µM. hit rate 0.72% among 360,000. AID 624352;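 active = inhibition of the luminescence signal of 40% or more relative to plate controls, in a single-dose primary screen at 18.75 µM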
PAX8 inh HTS = lowers PAX8-driven luciferase in RMG-I cells; hit rate 1.2% among 360,000; AID 652154; inhibition, % at 12.6 µM; RMG-I TPO-luciferase reporter, SteadyGlo, 24 h;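 active = mean replicate inhibition at least 60% with every replicate also reaching 60%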;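 also: luciferase light reporting Pax8 driven TPO promoter activity; plate controls were median of neutral control wells for no effect and mitoxantrone controls for full effect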
MITF TRPM1 inh = MITF TRPM1 promoter inhibition in SK-MEL-5 cells. SK-MEL-5 TRPM1 promoter luciferase, 24 h. inhibition, % at 12.5 µM. hit rate 0.83% among 330,000;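 active = mean inhibition across replicates of 60% or more, whatever share of single replicates reaches that level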
LMP1 NFkB inh = Epstein-Barr LMP1 NF-kappaB reporter inhibition | inhibition, % at 12.5 µM | hit rate 0.69% among 350,000 | AID 504558 | LMP1-induced NF-kappaB luciferase reporter cells, luminescence; in the data active = inhibition above about 41%;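 also: 0% = neutral control wells and 100% = reference inhibitor control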
Shn3 3UTR inh = inhibitors of Schnurri-3 3'UTR reporter in osteoblasts; Clone20 osteoblast Shn3 3'UTR firefly luciferase, 24 h; inhibition, % at 12.5 µM; hit rate 0.52% among 360,000; AID 588674;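 active = mean inhibition of at least 75% with every replicate also reaching 75%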;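 also: 0% = median of neutral control wells and 100% = pilot-screen positive control compound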
Starred values were filed as active, the others as inactive; ? = inconclusive; nt = not tested or not shown; ! = a repeat was not active.

SMILES | Peg3 prom inh | HIF-2a inh | PAX8 inh HTS | MITF TRPM1 inh | LMP1 NFkB inh | Shn3 3UTR inh
COc1cc(SC)ccc1C(=O)N1CCN(Cc2ccccc2)CC1 | 16.3 | 17.0 | 6.4 | -1.5 | 18.8 | 9.5
O=[N+]([O-])c1cc(C(F)(F)F)cc([N+](=O)[O-])c1NCCNC(=S)Nc1ccc(Cl)c(Cl)c1 | 53.0* | 7.8 | 29.1 | -4.5 | 1.5 | nt
CO[C@@H]1CN(C)C(=O)c2cc(NS(=O)(=O)c3cn(C)cn3)ccc2OC[C@@H](C)N(Cc2cccc(F)c2)C[C@@H]1C | nt | nt | -31.7 | nt | nt | nt
CN(C)C(=O)C[C@@H]1CC[C@H]2[C@@H](COC[C@@H](O)CN2C(=O)C2CCOCC2)O1 | nt | nt | -10.2 | nt | nt | nt
C[C@@H]1CN([C@H](C)CO)C(=O)c2cc(NC(=O)Nc3ccc(C(F)(F)F)cc3)ccc2O[C@@H](C)CCCCO[C@H]1CN(C)Cc1ccc(Cl)c(Cl)c1 | nt | nt | 91.2* | nt | nt | nt
O=C(C[C@@H]1CC[C@H]2[C@@H](COC[C@H](O)CN2S(=O)(=O)c2ccc(F)cc2)O1)N[C@@H]1CCN(Cc2ccccc2)C1 | nt | nt | 3.4 | nt | nt | nt
CCOC(=O)C1=C(c2ccccc2)NC(=O)NC1c1ccc(O)c(Cl)c1 (stereo not given) | 28.1 | 25.2 | 69.6* | 9.2 | -6.2 | 2.0
CC(C)CCN(C(=O)Cc1ccc(Cl)c(Cl)c1)c1c(N)n(Cc2ccccc2)c(=O)[nH]c1=O | 32.2 | 15.6 | -14.3 | 81.0* | 3.4 | 23.4
CC(C)(O)c1cn([C@H]2C[C@@H]3O[C@@H](CO)CC[C@@H]3O[C@@H]2CCc2ccc(-c3ccncc3)cc2)nn1 | nt | nt | -4.3 | nt | nt | nt
COc1ccc(NC(=O)c2ccccc2F)cc1Cl | -283.8 | -209.5 | nt | -57.3 | -31.8 | -77.5
Cc1ccc(S(=O)(=O)Nc2cccc3c2O[C@@H](CN(C)S(=O)(=O)c2cn(C)cn2)[C@@H](C)CN([C@@H](C)CO)C3=O)cc1 | nt | nt | 18.1 | nt | nt | nt
CCC(C)Sc1ccc(-c2nc3cnccn3c2NC2CCCCC2)cc1 (stereo not given) | 91.3* | -97.3 | 12.3 | -11.3 | -24.1 | 6.5
C[C@@H]1CCCCO[C@H](CN(C)S(=O)(=O)c2cccs2)[C@@H](C)CN([C@@H](C)CO)C(=O)c2cc(NC(=O)c3ccccc3)ccc2O1 | nt | nt | -6.5 | nt | nt | nt
Cc1nc(-c2cc(C#N)c(=O)[nH]c2C)cs1 | 23.1 | 13.9 | 8.2 | 7.8 | -7.3 | -23.4
CC(C)C(=O)Nc1ccc2c(c1)C(=O)N(C)[C@@H]1CC[C@@H](CC(=O)NCCCN(C)C)O[C@@H]1CO2 | nt | nt | -35.2 | nt | nt | nt
NC(N)=Nc1ccc(C=C2C=Cc3ccccc32)cc1 | 104.4* | -128.0 | -56.0 | -2.5 | -6.1 | -3.7
O=C(CC(F)(F)F)N1C[C@H]2[C@@H](c3ccccc31)[C@H](CO)N2C(=O)C1CCCCC1 | nt | nt | 15.3 | nt | nt | nt
Cc1cc(Nc2cccc([N+](=O)[O-])c2)n2c(nc3ccccc32)c1C#N | 17.1 | 10.8 | nt | 76.3* | 49.5* | ?
Cc1cc(NCCCn2ccnc2)n2ncc(-c3ccccc3)c2n1 | 19.9 | 26.4 | nt | 57.9 | 50.3* | 46.4
C[C@@H]1CCCCO[C@@H](CN(C)C(=O)C2CCCCC2)[C@H](C)CN([C@H](C)CO)C(=O)c2cc(NS(=O)(=O)c3ccc(Cl)cc3)ccc2O1 | nt | nt | 79.3* | nt | nt | nt
COc1ccccc1C#Cc1ccc2c(c1)[C@H]1[C@H](CCN1S(=O)(=O)c1cn(C)cn1)[C@@H](CO)N2 | nt | nt | 8.9 | nt | nt | nt
CCCSc1ccc([C@@H]2[C@H]3C(=O)N(C)C(=O)[C@H]3[C@]3(C(=O)OC)CCCN23)cc1OC | 2.4 | -1.5 | 2.5 | 8.5 | 84.6* | -1.1
COC(=O)C1=C(C(=O)OC)[C@@H]2N(C)c3ccccc3[C@@]23C[C@@H](C(=O)OC)N(C(=O)c2ccc(Br)cc2)C3=N1 | 82.3* | 0.9 | -22.1 | 10.6 | 10.6 | 55.7
CCOC(=O)[C@]12CCC=C1N(Cc1ccc(Cl)cc1Cl)C(=O)[C@H](CC(=O)N1CCN(C(=O)c3ccco3)CC1)C2 | nt | 6.4 | 78.9* | nt | nt | nt
CCCC#Cc1ccc([C@@H]2[C@@H](C#N)N(C(=O)C3CCCCC3)[C@H]2CO)cc1 | nt | nt | 82.5* | nt | nt | nt
SMILES | Peg3 prom inh | HIF-2a inh | PAX8 inh HTS | MITF TRPM1 inh | LMP1 NFkB inh | Shn3 3UTR inh
COc1cccc(/C=N\NC(=O)c2ccc(Cn3cc(Br)c([N+](=O)[O-])n3)o2)c1O | 34.3 | -79.8 | 14.5 | 48.9 | 14.9 | 89.1*
CCOc1ccc(S(=O)(=O)N2CCC(C(=O)NCCc3ccc(S(N)(=O)=O)cc3)CC2)cc1 | 12.2 | 10.9 | -8.4 | 5.1 | 48.9* | 5.7
N#C[C@@H]1[C@@H](c2ccc(C#Cc3ccccc3F)cc2)[C@H](CO)N1C(=O)C1CCCCC1 | nt | nt | 81.5* | nt | nt | nt
CC(C(=O)N=Nc1c(O)[nH]c2ccccc12)n1cnc2ccccc2c1=O (stereo not given) | -7.6 | 14.8 | 7.9 | 18.9 | 61.3* | -3.8
COc1cccc(/C=N/NC(=O)c2c(C)nc3ccc(Br)cn23)c1O | 48.6 | -19.9 | nt | 67.4* | 63.5* | ?
COC(=O)C[C@H]1CC[C@@H]2[C@@H](COc3ccc(NS(=O)(=O)c4ccccc4F)cc3C(=O)N2C)O1 | nt | nt | 6.4 | nt | nt | nt
CN(C)Cc1ccc(-c2nc3cccc4c3n2CCNC4=O)cc1 | 57.6* | -4.8 | -45.8 | 12.1 | -26.3 | -34.2
CN1C2CCC1/C(=C\c1ccccc1)C(=O)/C2=C\c1ccccc1 | 72.6* | 88.6* | nt | 35.2 | -63.0 | 52.1
O=C(C[C@@H]1C=C[C@H](NS(=O)(=O)c2cccc(F)c2)[C@H](CO)O1)N1CCCCC1 | nt | nt | -18.2 | nt | nt | nt
O=C(/C=C/c1ccc(Cl)cc1Cl)N1CCN(c2ccc([N+](=O)[O-])c(N3CCOCC3)c2)CC1 | 12.2 | 8.0 | -1.9 | 11.8 | 7.6 | 40.0
CCc1nc(N)nc(N)c1-c1ccc(Cl)c(N=[N+]=[N-])c1 | 13.8 | 29.5 | 15.7 | 30.8 | 0.8 | 81.0*!
COc1ccc(C(=O)Nn2c(SCC(=O)c3ccc(Cl)cc3)nc3ccccc3c2=O)cc1 | -28.2 | 7.3 | 31.6 | -2.4 | 48.1* | 15.3
CC(=O)OCC(=O)[C@@]1(O)CC[C@H]2[C@@H]3CCC4=CC(=O)CC[C@]4(C)[C@H]3[C@@H](O)C[C@@]21C | 6.1 | 30.9 | 9.9 | -7.9 | 86.1*! | 3.6
CC(C)NC(=O)N1C[C@@H]2[C@H](c3ccccc31)[C@H](CO)N2C(=O)Nc1ccc(F)cc1 | nt | nt | 4.1 | nt | nt | nt
CN(C[C@H](c1ccccc1)N(C[C@H](Cc1ccccc1)N(CCc1ccccc1)N=O)N=O)N=O | 8.7 | 7.9 | 45.2 | -8.5 | 5.0 | 16.4
COc1ccc(NC(=O)N(C)C[C@@H]2OCCCC[C@H](C)Oc3ccc(NS(=O)(=O)c4c(C)noc4C)cc3C(=O)N([C@@H](C)CO)C[C@H]2C)cc1 | nt | nt | -40.9 | nt | nt | nt
